Assay results: a collection of fitness landscapes (doi:10.1016/j.celrep.2020.107928)
Over roughly 81,000 sequences, “one-hybrid fitness for binding parS DNA” has its median near -0.17; the highest 2% begin near 0.51. What follows is part of a selection rich in the highest values, with near analogues and random picks from the rest.

B1: Caulobacter ParB omega fusion; a variant is named by its letters at X, in order, B8GW30 (parent)
chain: MESVVVGEPGMSEGRRGLGRGLSALLGEVDAAPAQAPGEQLGGSREAPIEILQRNPDQPRRTFREEDLEDLSNSIREKGVLQPILVRPSPDTAGEYQIVAGERAWRAAQRAGLKTVPIMVRELDDLAVLEIGIIENVQRADLNVLEEALSYKVLMEKFERTQENIAQTIGKSXSHVANXMRLLXLPDEVQSYLVSGELTAXHARAIAAAADPVALAKQIIEGGLSVRETEALARKAPNLSAGKSKGGRPPRVKDTDTQALESDLSSVLGLDVSIDHRGSTGTLTITYATLEQLDDLCNRLTRGI

Variants of: B1
Assay: one-hybrid fitness for binding parS DNA (scaled: cognate 1, non-cognate 0); higher = stronger binding
Settings: with parS DNA site
Summary of the method: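 Fitness here means the log change in variant-to-wild-type read ratio between plasmids sequenced before and after selection. That scale was set so cognate equals 1 and non-cognate equals 0. The selection was a bacterial one-hybrid screen of Caulobacter ParB libraries, four specificity codons randomised, in E. coli USO carrying a HIS3 reporter with the site 19 bp from the promoter, grown 48 hours at 37°C on M9-minus-histidine with 0.1 mM IPTG and 5 mM 3-AT.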

| Variant | one-hybrid fitness for binding parS DNA |
| --- | --- |
| RVIF | ≤ 0.2 |
| RVPK | ≤ 0.2 |
| RVPM | ≤ 0.2 |
| RVPT | 0.529 |
| RVIT | 0.703 |
| RVIQ | ≤ 0.2 |
| CFTG | ≤ 0.2 |
| TTVP | ≤ 0.2 |
| PCIV | ≤ 0.2 |
| RNVA | 0.312 |
| RNYA | 0.467 |
| RNSA | 0.495 |
| RNDA | 0.354 |
| RNNA | 0.529 |
| RNKA | 0.541 |
| RNWA | 0.294 |
| RNQA | 0.489 |
| RNRA | 0.534 |
| CRFC | ≤ 0.2 |
| AKST | ≤ 0.2 |
| DDYL | ≤ 0.2 |
| DYFD | ≤ 0.2 |
| RYQR | ≤ 0.2 |
| QVQY | ≤ 0.2 |

| Variant | one-hybrid fitness for binding parS DNA |
| --- | --- |
| RMTI | ≤ 0.2 |
| KKRY | ≤ 0.2 |
| IVRC | ≤ 0.2 |
| DLVM | ≤ 0.2 |
| RNDM | ≤ 0.2 |
| RNNN | 0.385 |
| RNNG | 0.948 |
| RNDK | ≤ 0.2 |
| RNDG | 0.679 |
| RNNH | ≤ 0.2 |
| LLYC | ≤ 0.2 |
| DVVM | ≤ 0.2 |
| PAYG | ≤ 0.2 |
| PDSP | ≤ 0.2 |
| THIF | ≤ 0.2 |
| ESHS | ≤ 0.2 |
| VADN | ≤ 0.2 |
| RFHP | ≤ 0.2 |
| RFHH | ≤ 0.2 |
| RCHD | ≤ 0.2 |
| RMHD | ≤ 0.2 |
| RFHS | 0.996 |
| RKHS | 0.832 |
| RCHS | 0.953 |

| Variant | one-hybrid fitness for binding parS DNA |
| --- | --- |
| RMHS | 0.979 |
| RPHS | ≤ 0.2 |
| RMHN | 0.482 |
| RKHN | 0.375 |
| RKHD | ≤ 0.2 |
| SNSI | ≤ 0.2 |
| KYKR | ≤ 0.2 |
| WCAL | ≤ 0.2 |
| YGRT | ≤ 0.2 |
| RSHH | ≤ 0.2 |
| RSHS | 1 |
| RSHP | ≤ 0.2 |
| RAHD | ≤ 0.2 |
| RAHN | 0.481 |
| RAHS | 0.985 |
| WEGR | ≤ 0.2 |
| ADSS | ≤ 0.2 |
| ALSE | ≤ 0.2 |
| KLGY | ≤ 0.2 |
| RVFS | 1.03 |
| RVFD | ≤ 0.2 |
| RVAN | 0.452 |
| RVAH | 0.225 |
| RVFN | 0.399 |

| Variant | one-hybrid fitness for binding parS DNA |
| --- | --- |
| RVAS | 1.01 |
| PPTK | ≤ 0.2 |
| IPLI | ≤ 0.2 |
| QGDC | ≤ 0.2 |
| PYSF | ≤ 0.2 |
| RMKW | 0.694 |
| RMRW | 0.586 |
| RMYW | 0.216 |
| RCKW | 0.367 |
| RMDW | ≤ 0.2 |
| RMVW | 0.23 |
| MALS | ≤ 0.2 |
| IADM | ≤ 0.2 |
| HDPK | ≤ 0.2 |
| FDHR | ≤ 0.2 |
| TTAR | ≤ 0.2 |
| QWPT | ≤ 0.2 |
| QFYR | ≤ 0.2 |
| VGKG | ≤ 0.2 |
| DTRA | ≤ 0.2 |
| RTRA | 0.794 |
| DTYA | ≤ 0.2 |
| ATYA | ≤ 0.2 |
| RTYA | 0.606 |

| Variant | one-hybrid fitness for binding parS DNA |
| --- | --- |
| NTRA | ≤ 0.2 |
| NWKG | ≤ 0.2 |
| RVDE | ≤ 0.2 |
| TNYG | ≤ 0.2 |
| PHTE | ≤ 0.2 |
| MVER | ≤ 0.2 |
| GAIS | ≤ 0.2 |
| VHEV | ≤ 0.2 |
| RCRG | 0.927 |
| RSRG | 0.965 |
| RPRG | ≤ 0.2 |
| RDRG | ≤ 0.2 |
| RDYG | ≤ 0.2 |
| RERG | 0.388 |
| RPYG | ≤ 0.2 |
| RSRR | ≤ 0.2 |
| RCYG | 1.04 |
| EMQT | ≤ 0.2 |
| RTTM | 0.316 |
| HGTT | ≤ 0.2 |
| LGRI | ≤ 0.2 |
| DCMT | ≤ 0.2 |
| VQTR | ≤ 0.2 |
| RYGY | 0.42 |

| Variant | one-hybrid fitness for binding parS DNA |
| --- | --- |
| RYYT | 0.876 |
| RYYK | ≤ 0.2 |
| RYCK | ≤ 0.2 |
| RYWP | ≤ 0.2 |
| RYGT | 0.853 |
| RYCT | 0.852 |
| RYWT | 0.787 |
| RYCQ | ≤ 0.2 |
| RYGK | ≤ 0.2 |
| RYWD | ≤ 0.2 |
| RYYF | 0.22 |
| TIPF | ≤ 0.2 |
| GWDS | ≤ 0.2 |
| DNAI | ≤ 0.2 |
| LTPR | ≤ 0.2 |
| DAHI | ≤ 0.2 |
| KFDS | ≤ 0.2 |
| TQIL | ≤ 0.2 |
| VNDP | 0.246 |
| RYNQ | ≤ 0.2 |
| RYLN | 0.396 |
| RYLT | 0.911 |
| RYST | 0.862 |
| RYNE | ≤ 0.2 |

| Variant | one-hybrid fitness for binding parS DNA |
| --- | --- |
| RYSM | 0.302 |
| RYLP | ≤ 0.2 |
| RYRQ | ≤ 0.2 |
| RYSQ | ≤ 0.2 |
| RYRF | ≤ 0.2 |
| RYRT | 0.737 |
| RYNT | 0.819 |
| DRTC | ≤ 0.2 |
| SSMT | ≤ 0.2 |
| KHMR | ≤ 0.2 |
| VHNS | ≤ 0.2 |
| QCGM | ≤ 0.2 |
| MVQC | ≤ 0.2 |
| PQQE | ≤ 0.2 |
| MRLA | ≤ 0.2 |
| PVER | ≤ 0.2 |
| RYDR | ≤ 0.2 |
| RYDF | ≤ 0.2 |
| RYHT | 0.889 |
| RYHP | ≤ 0.2 |
| RYQY | 0.422 |
| RYHH | 0.213 |
| RYQQ | ≤ 0.2 |
| RYDT | 0.79 |

| Variant | one-hybrid fitness for binding parS DNA |
| --- | --- |
| RYQT | 0.853 |
| VVQF | ≤ 0.2 |
| QNYM | ≤ 0.2 |
| DLKH | ≤ 0.2 |
| LLYM | ≤ 0.2 |
| LLNS | ≤ 0.2 |
| QAGT | ≤ 0.2 |
| RTPD | ≤ 0.2 |
| RTID | 0.203 |
| RTIN | 0.355 |
| RTIT | 0.813 |
| RTPY | 0.221 |
| RTPT | 0.558 |
| PDAC | ≤ 0.2 |
| RCWY | 0.513 |
| RPWY | ≤ 0.2 |
| RSWY | 0.422 |
| RTWY | 0.521 |
| RAWY | 0.512 |
| IEES | ≤ 0.2 |
| IWRM | ≤ 0.2 |
| RRIW | ≤ 0.2 |
| VLVG | ≤ 0.2 |
| RWGK | ≤ 0.2 |

| Variant | one-hybrid fitness for binding parS DNA |
| --- | --- |
| RWLM | ≤ 0.2 |
| RWGC | 0.61 |
| RWHC | 0.733 |
| RWIC | 0.521 |
| RWHQ | ≤ 0.2 |
| RWPC | 0.337 |
| RWLC | 0.658 |
| RWLK | ≤ 0.2 |
| RWIN | ≤ 0.2 |
| RWGN | ≤ 0.2 |
| RWHY | 0.275 |
| CKVC | ≤ 0.2 |
| IMHG | ≤ 0.2 |
| QMQR | ≤ 0.2 |
| ATLN | ≤ 0.2 |
| RPRL | ≤ 0.2 |
| ASCK | ≤ 0.2 |
| TRPS | ≤ 0.2 |
| GPIF | ≤ 0.2 |
| WAKY | ≤ 0.2 |
| RWQR | ≤ 0.2 |
| RWRH | 0.223 |
| RWCK | ≤ 0.2 |
| RWRC | 0.895 |

| Variant | one-hybrid fitness for binding parS DNA |
| --- | --- |
| RWCC | 0.636 |
| RWRD | ≤ 0.2 |
| RWQC | 0.73 |
| RWSK | ≤ 0.2 |
| RWSC | 0.788 |
| RWCD | ≤ 0.2 |
| RWSY | 0.338 |
| RWQQ | ≤ 0.2 |
| ADHG | ≤ 0.2 |
| DYYC | ≤ 0.2 |
| LWRS | ≤ 0.2 |
| VTPY | ≤ 0.2 |
| PYRW | ≤ 0.2 |
| MYTG | ≤ 0.2 |
| RWYP | ≤ 0.2 |
| NWWC | ≤ 0.2 |
| RWWC | 0.521 |
| RWYD | ≤ 0.2 |
| RWYC | 0.662 |
| RWWM | ≤ 0.2 |
| GTFW | ≤ 0.2 |
| SPEV | ≤ 0.2 |
| GWNS | ≤ 0.2 |
| RHNC | 0.871 |

| Variant | one-hybrid fitness for binding parS DNA |
| --- | --- |
| RHSC | 0.924 |
| RHSD | ≤ 0.2 |
| RHRR | ≤ 0.2 |
| RHDC | 0.878 |
| RHNP | ≤ 0.2 |
| RHRC | 0.879 |
| RHSH | ≤ 0.2 |
| RHNN | 0.386 |
| RHDY | 0.397 |
| RHDM | 0.254 |
| RHRQ | ≤ 0.2 |
| GRGR | ≤ 0.2 |
| PQPN | ≤ 0.2 |
| DESG | ≤ 0.2 |
| ATAA | ≤ 0.2 |
| TIDL | ≤ 0.2 |
| FQIS | ≤ 0.2 |
| YIVC | ≤ 0.2 |
| CDYG | ≤ 0.2 |
| TKDN | ≤ 0.2 |
| ASNP | ≤ 0.2 |
| RHLK | ≤ 0.2 |
| RHHC | 0.934 |
| RHYR | ≤ 0.2 |

| Variant | one-hybrid fitness for binding parS DNA |
| --- | --- |
| RHHM | 0.266 |
| RHYF | 0.211 |
| RHYC | 0.92 |
| RHLY | 0.428 |
| RHCF | ≤ 0.2 |
| RHLC | 0.928 |
| RHCC | 0.869 |
| RHCY | 0.371 |
| RHHY | 0.4 |
| WTHL | ≤ 0.2 |
| QEVD | ≤ 0.2 |
| DTTH | ≤ 0.2 |
| VQAA | ≤ 0.2 |
| DVLS | ≤ 0.2 |
| THPF | ≤ 0.2 |
| RYFM | 0.264 |
| RYAY | 0.425 |
| RYFG | 0.932 |
| RYAQ | ≤ 0.2 |
| RYAG | 0.982 |
| RYFY | 0.43 |
| VACC | ≤ 0.2 |
| TPLH | ≤ 0.2 |
| GCSG | ≤ 0.2 |

| Variant | one-hybrid fitness for binding parS DNA |
| --- | --- |
| IIPI | ≤ 0.2 |
| PYAK | ≤ 0.2 |
| IRPT | ≤ 0.2 |
| RQEK | ≤ 0.2 |
| RQEH | 0.281 |
| RQEQ | 0.223 |
| RQEN | 0.379 |
| RQET | 0.719 |
| RQER | ≤ 0.2 |
| RQED | ≤ 0.2 |
| RQEP | ≤ 0.2 |
| RQEC | 0.829 |
| RQEG | 0.89 |
| RQES | 0.962 |
| RQEM | 0.255 |
| KSGF | ≤ 0.2 |
| HSSQ | ≤ 0.2 |
| MISR | ≤ 0.2 |
